Measurements taken from PubChem BioAssay AID463173 (ICCB-Longwood Screening Facility, Harvard Medical School, 2010).
Hit rate of the full screen: of about 52,000 compounds, about 4,300 (8.3%) were called active. The sample holds actives, similar compounds and a random draw of the others, so the mix is not that of the screen. Rule as the data show it: active = survival mostly below about 52% (no sharp cut-off); inactive = mostly above about 56%.

These molecules were tested on DeltatarO mutant (assay: growth inhibition of S. aureus wild type versus tarO mutant, primary screen, teichoic acid synthesis inhibitors, RN4220, OD600 (AID 463173)). Conditions: OD600, 18 h, stronger effect = lower value, screened at 18.75 µg/mL (by protocol).

| Structure (SMILES) | survival |
| --- | --- |
| O=c1c2sc3ccccc3c2n(Cc2cccc(C(F)(F)F)c2)c(=O)n1-c1ccccc1 | 73% (inactive) |
| CCc1ccccc1NC(=O)N1CCN(C(=O)c2nsc3ccccc23)CC1 | 17% (active) |
| Cc1ccccc1NC(=O)c1ccc2[nH]c(C)c(C)c2c1 | 123% (inactive) |
| CCOc1ccccc1NC(=O)COc1ccc(S(=O)(=O)NC2CCCCC2)cc1 | 48% (active) |
| Cc1cc(=O)oc2ccccc12 | 83% (inactive) |
| O=C(COc1ccc2oc3c(c2c1)CCCC3)Nc1ccc(Br)cc1 | 89% (inactive) |
| CCCN(C(=O)CCc1nc(-c2ccccc2F)no1)c1ccc(CC)cc1 | -7% (active) |
| COC(=O)CCNC(=O)NC(CCC(C)C)c1c(-n2cccc2)sc2c1CCN(C)C2 (stereo not drawn) | 75% (inactive) |
| CC(C)CCNC(=O)CSc1nc2ccccc2nc1Cc1ccccc1 | 82% (inactive) |
| N/C(=N\c1nc2ccccc2o1)NC(=O)/C=C/c1ccco1 | 85% (inactive) |
| Cc1nc(-n2nc(C)c(CCC(C)C)c2C)sc1C(=O)Nc1cccc(Cl)c1 | 122% (inactive) |
| COc1ccc(Cl)cc1NC(=O)Cn1ncc2c3ccccc3n(C)c2c1=O | 135% (inactive) |
| Cc1ccc(-n2ncc3c(N4CCN(C)CC4)ncnc32)cc1C | 89% (inactive) |
| C=C(C)Cn1c(=O)c2c(nc3n2CCN3c2cc(C)cc(C)c2)n(C)c1=O | 81% (inactive) |
| O=C1Nc2c(c(=O)[nH]c(=O)n2-c2ccc(F)cc2)C1(NS(=O)(=O)c1ccc(Cl)cc1)C(F)(F)F (stereo not drawn) | 59% (inactive) |
| Cn1nc(-c2ccccc2F)c2cc(C(=O)N3CCN(c4ccccc4F)CC3)sc21 | 40% (inactive) |
| COc1ccc(C(=O)N2c3ccc(C)cc3C(C)(c3ccccc3)CC2(C)C)cc1 (stereo not drawn) | 25% (active) |
| c1ccc(Nc2c(-c3ccccc3)nc3ncccn23)cc1 | 81% (inactive) |
| Cc1ccc(-n2nc3ccc(NC(=O)Cc4ccc(Cl)cc4)cc3n2)cc1 | 79% (inactive) |
| COc1ccc(-n2nc(C(=O)N3CCN(c4ccc(F)cc4)CC3)c3c4ccccc4n(C)c3c2=O)cc1 | 69% (inactive) |

| Structure (SMILES) | survival |
| --- | --- |
| CCc1ccc(O)c(C(=O)c2cnc3cc(-c4ccc(C)cc4)nn3c2)c1 | 89% (inactive) |
| COC(=O)c1cc2sc(Cl)cc2n1Cc1c(C)cc(C)cc1C | 98% (inactive) |
| Cc1nn(C)c2c1c(C(F)(F)F)cc(=O)n2CC(=O)NCCC(C)C | 95% (inactive) |
| Cc1ccc(CSc2ncc(Cl)c(C(=O)Nc3nnc(C)s3)n2)cc1 | 32% (active) |
| CCOC(=O)N1CCC2(CC1)OC(=O)C(C)=C2C(=O)NCc1ccc(C)cc1 | 70% (inactive) |
| Cc1ccc(-c2nc(SCc3ccc(Br)cc3)n3[nH]c(=O)cc3n2)cc1 | 37% (active) |
| Cc1cccc(CN2CCC(CNC(=O)c3c(C)oc4ncnc(N5CCCCC5)c34)CC2)c1 | 77% (inactive) |
| Cc1ccsc1CN1CCc2nc(Nc3ccccc3)ncc2C1 | 61% (inactive) |
| CC(C)c1ccc(NC(=O)c2ccc3c(c2)CCN3S(=O)(=O)c2ccccc2)cc1 | 44% (active) |
| CN(C)c1cccc(C(=O)Nc2nc3ccc(S(=O)(=O)NC(C)(C)C)cc3s2)c1 | 47% (active) |
| Cc1nc(SCc2cccc(Cl)c2)nc2c1CCCC2 | -2% (active) |
| COc1ccc(S(=O)(=O)Nc2cc3c(cc2NCc2ccccc2)n(C)c(=O)n3C)cc1 | 69% (inactive) |
| O=C(CCOc1ccccc1)N(Cc1cccnc1)c1nc2c(F)cc(F)cc2s1 | 97% (inactive) |
| Cc1nn2cc(-c3ccc(OC(C)C)cc3)nc2s1 | 84% (inactive) |
| COc1ccc(-c2[nH]c(-c3cccc(OC)c3)nc2SCC(=O)Nc2ccc3c(c2)OCO3)cc1 | 55% (inactive) |
| O=C(NCCCN1CCN(c2ccc(F)cc2)CC1)c1sc2ncccc2c1-n1cccc1 | 37% (active) |
| COC(=O)c1sc(-c2ccccc2)cc1NC(=O)c1cccc(Cl)c1 | 34% (active) |
| CCCCNc1nc(Oc2ccc(OCC)nn2)nc(N2CCOCC2)n1 | 77% (inactive) |
| CCOC(=O)c1c(C)n(C2CCCCC2)c2ccc(OCC(N)=O)cc12 | 69% (inactive) |
| CCCCN(C)CCNC(=O)CN1C(=O)CSc2ccc(S(=O)(=O)N3CCCCC3)cc21 | 113% (inactive) |

| Structure (SMILES) | survival |
| --- | --- |
| Cc1cccc(C(=O)N2CCCCC2CCN2CCCCC2)c1 (stereo not drawn) | 80% (inactive) |
| Cc1ccc(/C=C/c2nc3ccccc3n2S(=O)(=O)c2cccc(Cl)c2)cc1 | 77% (inactive) |
| COc1ccc(NC(=O)C(C)Sc2nc(C)cc(=O)[nH]2)cc1 (stereo not drawn) | 101% (inactive) |
| CN1CCN(C(=O)C(=O)Nc2c3c(nn2-c2ccc(F)cc2)CSC3)CC1 | 72% (inactive) |
| Cc1ccc(-c2cc3nc(-c4ccccc4)cc(C(F)(F)F)n3n2)cc1 | 69% (inactive) |
| Cc1ccc(C(=O)NCC(c2ccco2)S(=O)(=O)c2cccs2)cc1C (stereo not drawn) | 102% (inactive) |
| Cc1nc(-n2nc(C)c(CCC(C)C)c2C)sc1C(=O)Nc1ccc(Br)cc1 | 50% (inactive) |
| COc1ccccc1NC(=O)C1=C(C)Nc2c(C(=O)Nc3cccc(C)c3)cnn2C1c1ccccc1Cl (stereo not drawn) | -5% (active) |
| CC(=O)N1CCCc2cc(S(=O)(=O)N3CCC(C(=O)NCCC(C)C)CC3)ccc21 | 91% (inactive) |
| CCCN(C(=O)CCc1nc(-c2ccc(C)cc2)no1)c1ccc(OCC)cc1 | -4% (active) |
| CCOC(=O)c1[nH]c(C)c(CCC(=O)Nc2cc(Cl)c(OC)cc2OC)c1C | 122% (inactive) |
| CCn1c(=O)cc(OCC(=O)Nc2cc(Cl)c(OC)cc2OC)c2ccccc21 | 69% (inactive) |
| COC(=O)c1ccc(NC(=O)CCNS(=O)(=O)c2cccc3nsnc23)cc1 | 65% (inactive) |
| Cc1ccc(NC(=O)Nc2ccc3nc(N4CCN(C)CC4)cc(C)c3c2)cc1F | 96% (inactive) |
| O=C(NCCC1=CCCCC1)c1ccc2c(c1)N(Cc1ccc(Cl)cc1)C(=O)c1ccccc1S2=O (stereo not drawn) | 63% (inactive) |
| COC(=O)C1(CO)NC(c2ccccc2F)C2C(=O)N(c3ccccc3)C(=O)C21 (stereo not drawn) | 86% (inactive) |
| CCn1cc(S(=O)(=O)c2cc(C)cc(C)c2)c(=O)c2cc(F)c(N3CCCC3)cc21 | 109% (inactive) |
| Cc1ccc(-c2cc3c(n2-c2ccccc2F)CC(C)(C)CC3=O)cc1 | 101% (inactive) |
